Holding throughout (assay): DAPPL (digital affinity profiling via proximity ligation, sequencing); 10 mM Tris-HCl pH 7.5, 50 mM NaCl, 1 mM DTT, 4% glycerol, room temperature, 30 min; GST-TFs on glutathione beads, 16-mer random dsDNA library, 0.1% formaldehyde crosslink after washing; high values mean tight binding
Conditions in all cases: protein: recombinant; tags: N-terminal GST; dsDNA, one strand shown

The target in assay [1] is T1, FLI1 (Homo sapiens, UniProt Q01543 1-452).
T1 sequence: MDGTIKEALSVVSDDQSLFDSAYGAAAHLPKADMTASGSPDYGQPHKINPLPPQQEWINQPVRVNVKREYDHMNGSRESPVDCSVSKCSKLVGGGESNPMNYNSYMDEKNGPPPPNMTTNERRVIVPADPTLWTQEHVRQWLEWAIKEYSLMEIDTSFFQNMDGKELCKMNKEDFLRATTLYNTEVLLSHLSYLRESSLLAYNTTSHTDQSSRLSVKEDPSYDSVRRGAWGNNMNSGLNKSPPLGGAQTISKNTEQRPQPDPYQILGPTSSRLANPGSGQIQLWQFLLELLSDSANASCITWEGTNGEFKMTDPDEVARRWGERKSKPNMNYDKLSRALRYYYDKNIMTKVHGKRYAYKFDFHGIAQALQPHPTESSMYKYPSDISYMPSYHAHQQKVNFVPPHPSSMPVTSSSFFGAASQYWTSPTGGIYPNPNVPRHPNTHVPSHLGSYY
An outline of the steps: (§1)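 Binding signal is given per hexamer as its read frequency for a factor divided by its frequency in the tag-only sample. GST-fused human transcription factors were expressed in yeast, captured on glutathione beads, barcoded with DNA and pooled with that sample, then incubated with 200 nmole of a 16-mer random double-stranded DNA library in Tris/NaCl/DTT/glycerol buffer for 30 min at room temperature. The pools were then washed, crosslinked, proximity-ligated, amplified by PCR and sequenced on an Illumina NextSeq500.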

Assay [2] concerns the target T2, ELK1 (Homo sapiens, UniProt P19419 1-428).
T2 sequence: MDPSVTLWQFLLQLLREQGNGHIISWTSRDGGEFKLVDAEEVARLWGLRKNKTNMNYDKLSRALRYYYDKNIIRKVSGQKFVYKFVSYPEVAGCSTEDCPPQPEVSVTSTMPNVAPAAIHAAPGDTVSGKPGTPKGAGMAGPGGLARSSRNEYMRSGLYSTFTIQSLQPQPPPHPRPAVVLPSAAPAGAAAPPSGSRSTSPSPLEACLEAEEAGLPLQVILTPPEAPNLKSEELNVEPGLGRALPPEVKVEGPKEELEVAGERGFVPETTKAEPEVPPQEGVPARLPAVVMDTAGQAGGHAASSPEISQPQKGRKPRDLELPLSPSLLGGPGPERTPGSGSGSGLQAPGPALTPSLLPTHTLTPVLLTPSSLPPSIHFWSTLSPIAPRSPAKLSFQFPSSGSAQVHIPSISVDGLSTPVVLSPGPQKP
The method, boiled down:
as §1

Assay [3] addresses T3, GABPA (Homo sapiens, UniProt Q06546 1-454).
T3 sequence: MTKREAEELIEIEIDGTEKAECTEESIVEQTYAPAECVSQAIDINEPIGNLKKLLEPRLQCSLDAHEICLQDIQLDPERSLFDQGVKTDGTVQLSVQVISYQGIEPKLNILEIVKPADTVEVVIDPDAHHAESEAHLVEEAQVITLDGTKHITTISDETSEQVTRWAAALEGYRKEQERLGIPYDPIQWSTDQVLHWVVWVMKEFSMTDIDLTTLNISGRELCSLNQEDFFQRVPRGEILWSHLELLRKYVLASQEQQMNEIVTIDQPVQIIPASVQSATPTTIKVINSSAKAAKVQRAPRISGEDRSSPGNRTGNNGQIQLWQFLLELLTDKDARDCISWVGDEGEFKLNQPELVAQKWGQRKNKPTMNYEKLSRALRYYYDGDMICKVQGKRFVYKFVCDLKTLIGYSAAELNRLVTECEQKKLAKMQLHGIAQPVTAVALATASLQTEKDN
An outline of the steps:
as §1

In assay [4] the target is T4, ERG (Homo sapiens, UniProt P11308 1-479).
T4 sequence: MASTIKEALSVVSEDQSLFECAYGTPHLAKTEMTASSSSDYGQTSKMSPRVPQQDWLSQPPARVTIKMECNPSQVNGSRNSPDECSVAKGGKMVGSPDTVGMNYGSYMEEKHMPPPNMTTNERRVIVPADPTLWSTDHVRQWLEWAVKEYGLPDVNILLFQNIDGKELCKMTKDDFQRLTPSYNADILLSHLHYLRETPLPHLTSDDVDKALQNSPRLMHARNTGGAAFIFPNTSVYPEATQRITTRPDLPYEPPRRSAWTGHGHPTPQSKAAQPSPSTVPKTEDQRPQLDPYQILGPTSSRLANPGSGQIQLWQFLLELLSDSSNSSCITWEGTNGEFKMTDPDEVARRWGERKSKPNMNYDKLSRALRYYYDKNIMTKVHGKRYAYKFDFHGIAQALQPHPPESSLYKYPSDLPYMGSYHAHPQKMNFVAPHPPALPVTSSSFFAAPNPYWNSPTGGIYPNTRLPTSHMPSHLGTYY
The method, boiled down:
as §1

Assay [5] has as its target ELF1 (Homo sapiens, UniProt P32519 1-619). The method, boiled down:
as §1

Assay [6] deals with T5, EHF (Homo sapiens, UniProt Q9NZC4 1-300).
T5 sequence: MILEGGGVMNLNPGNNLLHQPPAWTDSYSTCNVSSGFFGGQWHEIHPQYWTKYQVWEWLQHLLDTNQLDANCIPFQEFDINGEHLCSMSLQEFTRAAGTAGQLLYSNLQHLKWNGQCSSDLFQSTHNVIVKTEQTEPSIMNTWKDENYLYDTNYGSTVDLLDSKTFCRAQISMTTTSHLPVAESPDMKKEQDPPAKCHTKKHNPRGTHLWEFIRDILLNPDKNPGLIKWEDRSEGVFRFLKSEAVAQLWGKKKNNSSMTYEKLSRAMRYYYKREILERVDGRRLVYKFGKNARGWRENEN
The method, boiled down: as §1

The target in assay [7] is SPI1 (Homo sapiens, UniProt P17947 1-270). An outline of the steps: as §1
In assay [8] the target is SPIB (Homo sapiens, UniProt Q01892 1-262). An outline of the steps: as §1
For assay [9], the target named is T6, ELK3 (Homo sapiens, UniProt P41970 1-407).
T6 sequence: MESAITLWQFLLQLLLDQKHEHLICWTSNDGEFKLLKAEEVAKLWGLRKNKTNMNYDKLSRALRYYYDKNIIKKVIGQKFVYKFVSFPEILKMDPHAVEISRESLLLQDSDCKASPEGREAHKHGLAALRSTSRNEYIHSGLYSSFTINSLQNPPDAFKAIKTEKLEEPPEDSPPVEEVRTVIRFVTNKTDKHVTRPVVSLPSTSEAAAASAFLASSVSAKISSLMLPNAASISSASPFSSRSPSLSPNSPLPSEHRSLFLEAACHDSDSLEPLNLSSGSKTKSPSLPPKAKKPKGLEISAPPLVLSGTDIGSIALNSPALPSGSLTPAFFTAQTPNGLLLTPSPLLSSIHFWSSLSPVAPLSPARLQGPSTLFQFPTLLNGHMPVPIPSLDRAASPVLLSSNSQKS
The method, boiled down:
as §1

ELF1, sequence (P32519 whole entry): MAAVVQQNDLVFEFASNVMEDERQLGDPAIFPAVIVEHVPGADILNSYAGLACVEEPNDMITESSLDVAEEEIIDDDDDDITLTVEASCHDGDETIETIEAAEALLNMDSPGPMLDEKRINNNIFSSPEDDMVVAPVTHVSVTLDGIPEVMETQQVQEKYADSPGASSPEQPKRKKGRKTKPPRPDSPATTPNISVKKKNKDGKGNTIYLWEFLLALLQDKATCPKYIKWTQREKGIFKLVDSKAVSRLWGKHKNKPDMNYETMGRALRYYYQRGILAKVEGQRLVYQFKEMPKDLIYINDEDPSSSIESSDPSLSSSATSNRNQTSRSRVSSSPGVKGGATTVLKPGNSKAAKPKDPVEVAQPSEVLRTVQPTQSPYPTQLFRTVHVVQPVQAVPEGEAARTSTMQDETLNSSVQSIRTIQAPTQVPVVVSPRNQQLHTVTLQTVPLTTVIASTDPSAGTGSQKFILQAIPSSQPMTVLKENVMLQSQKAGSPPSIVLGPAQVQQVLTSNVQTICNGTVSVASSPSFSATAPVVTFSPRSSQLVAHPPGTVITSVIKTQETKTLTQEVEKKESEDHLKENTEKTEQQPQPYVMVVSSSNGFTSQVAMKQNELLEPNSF
SPIB, sequence (Q01892 whole entry): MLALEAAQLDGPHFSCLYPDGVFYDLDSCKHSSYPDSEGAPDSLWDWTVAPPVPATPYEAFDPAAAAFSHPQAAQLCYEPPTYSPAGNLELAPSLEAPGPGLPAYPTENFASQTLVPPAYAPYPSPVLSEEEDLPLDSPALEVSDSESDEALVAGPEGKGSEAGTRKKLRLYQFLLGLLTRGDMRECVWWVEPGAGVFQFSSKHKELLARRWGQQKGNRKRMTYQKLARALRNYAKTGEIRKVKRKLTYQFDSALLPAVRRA

Regarding ATGTTG, the binding signal in [1] was 1.31 fold enrichment (6-mer frequency, TF over GST control); in [2], 1.26 fold enrichment (6-mer frequency, TF over GST control); in [3], 1.22 fold enrichment (6-mer frequency, TF over GST control); in assay [4], 1.26 fold enrichment (6-mer frequency, TF over GST control); in [5], 1.35 fold enrichment (6-mer frequency, TF over GST control); in assay [6], 1.21 fold enrichment (6-mer frequency, TF over GST control). Besides, the binding signal in [7] is 1.3 fold enrichment (6-mer frequency, TF over GST control); in assay [8], 1.18 fold enrichment (6-mer frequency, TF over GST control); in assay [9], 1.21 fold enrichment (6-mer frequency, TF over GST control).
Take TGTTTG: the binding signal in assay [1] is 1.52 fold enrichment (6-mer frequency, TF over GST control); in assay [2], 1.31 fold enrichment (6-mer frequency, TF over GST control); in assay [3] it was 1.32 fold enrichment (6-mer frequency, TF over GST control); in assay [4], 1.27 fold enrichment (6-mer frequency, TF over GST control); in [5] it was 1.22 fold enrichment (6-mer frequency, TF over GST control); in assay [6], 1.31 fold enrichment (6-mer frequency, TF over GST control). For the same sequence, the binding signal is 1.29 fold enrichment (6-mer frequency, TF over GST control) in assay [7]; 1.42 fold enrichment (6-mer frequency, TF over GST control) in [8]; 1.29 fold enrichment (6-mer frequency, TF over GST control) in assay [9].
With TGATTT, the binding signal in assay [1] was 1.29 fold enrichment (6-mer frequency, TF over GST control); in assay [2] it was 1.2 fold enrichment (6-mer frequency, TF over GST control); in [3], 1.33 fold enrichment (6-mer frequency, TF over GST control); in assay [4], 1.35 fold enrichment (6-mer frequency, TF over GST control); in assay [5], 1.23 fold enrichment (6-mer frequency, TF over GST control); in [6] it was 1.18 fold enrichment (6-mer frequency, TF over GST control). For the same sequence, the binding signal in assay [7] is 1.21 fold enrichment (6-mer frequency, TF over GST control); in assay [8], 1.23 fold enrichment (6-mer frequency, TF over GST control); in assay [9], 1.11 fold enrichment (6-mer frequency, TF over GST control).
ACTTAA: the binding signal was 1.17 fold enrichment (6-mer frequency, TF over GST control) in [1]; 1.23 fold enrichment (6-mer frequency, TF over GST control) in assay [2]; 1.22 fold enrichment (6-mer frequency, TF over GST control) in [3]; 1.11 fold enrichment (6-mer frequency, TF over GST control) in assay [4]; 1.18 fold enrichment (6-mer frequency, TF over GST control) in assay [5]; 1.31 fold enrichment (6-mer frequency, TF over GST control) in assay [6]. The binding signal was 1.24 fold enrichment (6-mer frequency, TF over GST control) in assay [7]; 1.18 fold enrichment (6-mer frequency, TF over GST control) in [8]; 1.24 fold enrichment (6-mer frequency, TF over GST control) in assay [9].
With GAATCC, the binding signal was 1.15 fold enrichment (6-mer frequency, TF over GST control) in [1]; 1.09 fold enrichment (6-mer frequency, TF over GST control) in assay [2]; 1.08 fold enrichment (6-mer frequency, TF over GST control) in assay [3]; 1.18 fold enrichment (6-mer frequency, TF over GST control) in assay [4]; 1.13 fold enrichment (6-mer frequency, TF over GST control) in assay [5]; 1.14 fold enrichment (6-mer frequency, TF over GST control) in assay [6]. The binding signal in [7] is 1.14 fold enrichment (6-mer frequency, TF over GST control); in assay [8] it was 1.11 fold enrichment (6-mer frequency, TF over GST control); in assay [9], 1.08 fold enrichment (6-mer frequency, TF over GST control).
With CTTTCA, the binding signal in assay [1] was 1.45 fold enrichment (6-mer frequency, TF over GST control); in [2], 1.32 fold enrichment (6-mer frequency, TF over GST control); in assay [3] it was 1.46 fold enrichment (6-mer frequency, TF over GST control); in [4], 1.23 fold enrichment (6-mer frequency, TF over GST control); in assay [5], 1.41 fold enrichment (6-mer frequency, TF over GST control); in [6] it was 1.3 fold enrichment (6-mer frequency, TF over GST control). Moreover, the binding signal in [7] was 1.45 fold enrichment (6-mer frequency, TF over GST control); in assay [8], 1.28 fold enrichment (6-mer frequency, TF over GST control); in assay [9], 1.36 fold enrichment (6-mer frequency, TF over GST control).
For the sequence CCCGGA, the binding signal in [1] was 2.74 fold enrichment (6-mer frequency, TF over GST control); in assay [2] it was 2.61 fold enrichment (6-mer frequency, TF over GST control); in assay [3], 2.61 fold enrichment (6-mer frequency, TF over GST control); in assay [4], 2.99 fold enrichment (6-mer frequency, TF over GST control); in assay [5], 2.87 fold enrichment (6-mer frequency, TF over GST control); in [6] it was 2.95 fold enrichment (6-mer frequency, TF over GST control). In addition, the binding signal in assay [7] is 2.47 fold enrichment (6-mer frequency, TF over GST control); in [8] it was 3.06 fold enrichment (6-mer frequency, TF over GST control); in assay [9], 2.85 fold enrichment (6-mer frequency, TF over GST control).

The values are drawn from paper PMC7862700, “An all-to-all approach to the identification of sequence-specific readers for epigenetic DNA modifications on cytosine”.
